This excerpt belongs to a sample that is enriched for hits.
TbPYK inhibitor – blocks Trypanosoma brucei pyruvate kinase; AID 624173; Potency, µM (series often up to 76.8 µM), most hits filed as inhibitors; 410,000 compounds, 0.12% hits; Q57TT1; TbPYK enzyme, Kinase-Glo Plus ATP luminescence, 45 min; note: nearly all actives have a fitted effect of over 50% in size
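Activity of T. brucei pyruvate kinase was followed by Kinase-Glo Plus luminescence after the enzyme reacted 45 min at room temperature with 130 uM ADP (final) and substrate. Test compounds were added before ADP at multiple concentrations.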
Shiga toxin inh – blocks Shiga toxin action in Vero cells; 290,000 compounds, 9.2% hits; Vero cells, Shiga toxin protein synthesis inhibition reporter; inhibition, % at 38.7 µM; in the data active = inhibition mostly above about 28%, no sharp cut-off; inactive = mostly below about 43%
Sm TGR block – inhibitors of Schistosoma mansoni thioredoxin glutathione reductase; Q962Y6; purified TGR, DTNB reduction, TNB absorbance 405 nm; Potency, µM (doses to about 114 µM), hits mostly inhibitors; 360,000 compounds, 3% hits; AID 485364; note: nearly all actives have a fitted effect of over 60% in size
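Kinetic colorimetric format: TGR-catalysed, NADPH-driven DTNB reduction monitored via TNB absorbance. Enzyme dispensed at 20 nM; compound exposure 15 min at room temperature before reaction start.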
LmPK inh – inhibitors of Leishmania mexicana pyruvate kinase; purified LmPK, Kinase-Glo ATP luminescence, 1 h; Potency, µM (top dose mostly 57.5 µM), usual class: inhibitors; 290,000 compounds, 0.37% hits; Q27686
Target sequence (Q27686 whole entry, looked up): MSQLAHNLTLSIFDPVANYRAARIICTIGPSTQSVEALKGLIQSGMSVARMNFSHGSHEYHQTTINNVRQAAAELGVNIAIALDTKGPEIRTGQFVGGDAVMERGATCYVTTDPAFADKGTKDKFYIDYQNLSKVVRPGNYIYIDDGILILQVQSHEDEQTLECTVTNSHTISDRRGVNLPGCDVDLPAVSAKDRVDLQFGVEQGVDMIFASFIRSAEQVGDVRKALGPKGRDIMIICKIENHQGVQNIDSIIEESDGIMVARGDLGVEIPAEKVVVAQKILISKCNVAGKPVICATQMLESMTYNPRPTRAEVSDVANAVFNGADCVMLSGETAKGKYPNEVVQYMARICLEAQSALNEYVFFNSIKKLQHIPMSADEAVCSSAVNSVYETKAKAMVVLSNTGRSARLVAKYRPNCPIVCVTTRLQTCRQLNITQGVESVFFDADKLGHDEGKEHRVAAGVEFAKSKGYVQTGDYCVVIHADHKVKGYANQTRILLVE
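In 50 mM imidazole pH 7.2 with 7 mM MgCl2, LmPK (0.1 nM) turned over PEP (0.5 mM) and ADP (0.1 mM) for 1 h at room temperature. Luciferase read-out of ATP.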
Giardia FBPA inh – Giardia lamblia aldolase inhibition. purified Giardia FBPA. AID 2451. 290,000 compounds, 0.71% hits. Potency, µM (titrated, usually from 59.6 µM), most hits filed as inhibitors. A8B2U2; note: nearly all actives have a fitted effect of over 55% in size
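40 nM FBPA preincubated 10 min at RT with compound (up to 57.5 uM final), then substrate plus GAPDH/TPI/NAD/arsenate coupling and diaphorase/resazurin added. Fluorescence read after 20 min at RT, 525/598 nm.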
CHX counter – counter-screen for Shiga toxin inhibitors: cycloheximide protein synthesis inhibition; cell reporter, cycloheximide protein synthesis inhibition counterscreen; max response, %; 300,000 compounds, 12% hits; AID 2314; in the data active = max response mostly above about 13%, no sharp cut-off; inactive = mostly below about 14%; note: read at 38.3 µM for the half of the compounds with a filed dose
Numbers stand for hits; n = inactive; u = inconclusive; x = not tested or not shown; + = active, no number. Unless noted, calls come from the whole dose curve; as a rule, active = well fitted curve in the direction sought with a large enough effect; inconclusive = small, poorly fitted or top-dose-only effect, or another doubt; inactive = no such curve, though single readings can be large; an effect the other way counts as inactive or inconclusive.

SMILES | TbPYK inhibitor | Shiga toxin inh | Sm TGR block | LmPK inh | Giardia FBPA inh | CHX counter
Cc1ccc(C(C)(C)C)c(SCC(=O)Nc2nnc(C)s2)c1 | n | n | n | n | n | n
CN(C)/C=C/C(=O)c1ccncc1 | n | n | n | n | n | n
CC(C)COc1ccc(/C(=N/O)c2ccccc2)cc1 | n | n | n | n | n | 30
O=C1c2ccccc2C(Nc2ccc3c(c2)OCO3)N1Cc1ccco1 (centres undefined) | u | 21 | n | n | n | n
COc1ccccc1CCNC(=O)C1(C)CC1(Cl)Cl (centres undefined) | n | n | n | n | n | 14.5
Cc1csc(N/N=C/c2ccc([N+](=O)[O-])cc2)n1 | n | 67.4 | n | n | n | 31.8
CC(=O)Nc1ccc(NC(=O)CN(C)S(=O)(=O)c2ccc3c(c2)CCC(=O)N3)cc1 | n | n | n | n | x | n
Cc1ccc2oc(-c3cccc(NC(=O)c4ccc(Br)o4)c3C)nc2c1 | n | 70 | n | n | n | 66
Cc1ccc(NC(=O)c2ccc(OC(=O)COc3ccc(Cl)cc3C)cc2)cc1 | n | n | n | n | n | 46
Cc1nn(-c2ccc(N3CCCC3)nn2)c(C)c1CCC(=O)NCc1ccc(F)cc1 | n | x | n | x | x | x
Cc1cccc(CNC(=O)c2ccccc2NC(=O)C2=CSCCO2)c1 | n | n | n | n | x | n
COc1ccccc1N1CCN(Cc2ccco2)CC1 | n | n | n | n | n | n
CC(OC(=O)CCC1CCCC1)C(=O)Nc1ccccc1[N+](=O)[O-] (centres undefined) | n | x | n | x | x | x
COc1cc(OC)cc(-c2nnc3n2N=C(c2cc(OC)ccc2OC)CS3)c1 | x | n | x | x | n | n
COc1ccc(-n2nnnc2C2CCN(S(=O)(=O)c3ccc(C)cc3)CC2)cc1 | n | x | n | x | x | x
CCC(CC)C(=O)Nc1ccc2nc(SCC(=O)N3CCOCC3)sc2c1 | n | x | n | x | x | x
C/C(=N\NC(=O)c1cccc(C)c1O)c1ccc(NC(=O)Cc2ccccc2)cc1 | n | 45 | n | n | x | 39
COC(=O)c1ccc(NC(=S)NC2CCc3ccccc32)cc1 (centres undefined) | n | n | n | n | n | n
CCCC1=NN(c2ccc([N+](=O)[O-])cc2)C(=O)/C1=C\N(C)C | n | n | n | n | n | 11.2
C=CCN(CC=C)CCOc1ccc(OC(C)C)cc1 | n | 84 | n | n | u | 18
CCC(=O)Nc1ccc(SC#N)cc1C | n | n | n | n | n | n
COc1ccccc1OC(=O)CCN1c2ccccc2Sc2ccccc21 | n | n | n | n | n | n
Cn1nc(C(F)(F)F)c(/C=N/OC(=O)c2ccccc2)c1Cl | n | n | n | n | n | n
Cc1cc(C)c(NC(=O)CS(=O)CC(=O)N2CCN(c3cccc(C)c3C)CC2)c(C)c1 (centres undefined) | n | n | n | n | n | n
Nc1c(C(=O)Nc2ccc3c(c2)OCCO3)nnn1Cc1ccc(F)cc1 | n | x | n | x | x | x
SMILES | TbPYK inhibitor | Shiga toxin inh | Sm TGR block | LmPK inh | Giardia FBPA inh | CHX counter
O=C(CSc1nnc(-c2ccc(F)cc2)c2ccccc12)Nc1cccc(Cl)c1 | n | n | n | n | n | n
CCOC(=O)C(C)Sc1nnc2ccc3ccccc3n12 (centres undefined) | n | x | n | x | x | x
CCOC(=O)CNC(=O)CSc1nnc(Cn2c(=O)sc3ccccc32)n1C | n | n | n | n | n | 18
O=C(O)C/C(=C\c1cccc(NC(=O)c2ccccc2Cl)c1)c1nc2ccccc2s1 | n | 52 | n | n | n | 26
Cc1ccc(N2C(=O)NC(=O)/C(=C/c3ccc(OC(=O)c4cccs4)cc3)C2=O)cc1 | n | n | 35µM | n | n | n
O=C(NCc1ccco1)c1cccc(F)c1 | n | n | n | n | n | n
Cc1nc2c(Cl)c(C)nn2c2c1CCC2 | n | n | n | n | n | n
CCOc1ccc(C(=O)CC(C(=O)O)N2CCCCC2)cc1 (centres undefined) | n | x | 6.3µM | x | x | x
Cc1ccc(-c2cc(C(=O)NCC(c3ccccc3)N(C)C)c3ccccc3n2)o1 (centres undefined) | n | x | x | x | x | x
CCc1ccccc1N1CSC2=C(C#N)C(c3ccccc3F)CC(=O)N2C1 (centres undefined) | 8.9µM | n | 18µM | n | 6.3µM | n
COc1cc2c(cc1NC(=O)Nc1ccc(C)cc1)oc1ccccc12 | n | n | n | n | n | 19
CCN(CC)c1ccc(/C=C2\NC(=O)NC2=O)cc1 | n | n | n | n | n | n
Cc1ccnc(NC(=O)/C=C/c2ccccc2[N+](=O)[O-])c1 | x | 72.6 | n | n | n | 34.1
Cc1cc(C(=O)COc2cccc(-n3cnnn3)c2)c(C)n1-c1ccccc1 | n | n | u | n | n | 16.5
COc1cc(C=NNc2ccccc2)ccc1OC(=O)c1ccccc1 | n | x | x | x | x | x
O=C(CCS(=O)(=O)c1nc(-c2ccc3c(c2)OCO3)cc(C(F)(F)F)n1)Nc1ccc(Br)cc1 | n | x | n | x | x | x
O=c1cc(-c2ccccc2)nc2cc(-c3ccc(Br)cc3)[nH]n12 | n | n | n | n | n | n
Cc1ccc(-n2nc3cc(C)c(NC(=S)NC(=O)/C=C/c4ccco4)cc3n2)cc1 | n | + | n | n | n | 70
Cc1ccc(Nc2ncnc3ccccc23)cc1 | n | 118.9 | n | n | u | 61.6
CC(C)CNC(=O)Nc1cc(C(=O)NCc2ccc(C(C)C)cc2)ccc1N1CCCC1 | n | x | n | x | x | x
COc1cccc(-c2ccc3ncnc(N(C)C)c3c2)c1 | x | x | x | x | n | x
NS(=O)(=O)c1ccc(N/C=C\C(=O)c2cccc3ccccc23)cc1 | n | n | n | n | n | 21
Cc1ccc2c(CNCc3ccco3)cc(=O)oc2c1 | n | 55 | n | n | n | 38
C=C(C)c1cccc(C(C)(C)NC(=O)N2CCN(CC(N)=O)CC2)c1 | n | n | 45µM | n | n | n
COc1ccc2nc(N3CCCC(C(=O)NCCc4ccc(OC)c(OC)c4)C3)sc2c1 (centres undefined) | n | 95.1 | n | n | n | 17.0
SMILES | TbPYK inhibitor | Shiga toxin inh | Sm TGR block | LmPK inh | Giardia FBPA inh | CHX counter
c1ccc(COC2CCCN(Cc3nc(-c4cnccn4)no3)C2)nc1 (centres undefined) | n | n | u | n | n | n
COc1cccc(CN(C)C(=O)c2ccc3c(=O)n4c(nc3c2)CCC4)c1OC | n | n | n | n | x | 36
O=C(OCCN1CCCCC1)c1ccccc1Br | n | n | n | n | n | 35.4
O=C(CCCc1ccccc1)Nc1cccnc1 | n | 66 | n | n | n | 19
CCN1/C(=C/C=C/C=C/c2sc3ccccc3[n+]2CC)Sc2ccccc21 | u | n | 50µM | u | u | n
CCCOc1ccc(/C=C/C(=O)N2CCOCC2)cc1 | n | 61 | n | n | n | 56

Screens deposited in PubChem by National Center for Advancing Translational Sciences (NCATS).
